Assay outcomes from PubChem BioAssay.
BAZ2B inh – inhibitors of human BAZ2B bromodomain; 360,000 compounds, 4.4% hits; Potency, µM (top dose mostly 114 µM), for inactives: at the top dose activity change, negative = inhibition, actives largely listed as inhibitors; AlphaScreen BAZ2B-H3K14Ac peptide displacement; Q9UIF8; also: % is scaled to controls: 0 for no effect and ±100 for the full control effect; nearly all actives have a fitted effect of over 60% in size
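AlphaScreen displacement of biotin-H3(5-23)K14Ac peptide (50 nM final) from BAZ2B (50 nM final) in PBS pH 7.4, 0.01% Tween-20; complex preformed 30 min RT, then compounds (top 110 uM) 30 min RT, beads 20 min dark.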
HP1b chromo inh – inhibitors of HP1-beta chromodomain binding to methylated histone tails | AlphaScreen HP1-beta / biotin-H3K9me3 peptide binding | Potency, µM (top dose mostly 114 µM), for inactives: at the highest dose activity change, negative = inhibition, usual class: inhibitors | AID 540317 | P83916 | 390,000 compounds, 0.56% hits; also: nearly all actives have a fitted effect of over 70% in size
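AlphaScreen: HP1-beta (50 nM) preformed 30 min with biotin-H3(1-18)K9me3 peptide (50 nM) in PBS pH 7.4, 0.01% Tween-20. Compound added for 30 min at RT, then streptavidin donor/nickel chelate acceptor beads (10 ug/mL) for 30 min.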
PLK1 PBD inh – blocks phosphopeptide binding to human PLK1 polo-box domain; P53350; Plk1 PBD binding of FITC phosphopeptide, fluorescence polarization; Potency, µM, without a hit: max response, negative = inhibition, hits mostly inhibitors; 360,000 compounds, 2.8% hits; AID 720504; also: series mostly up to about 57 µM; % is scaled to controls: 0 for no effect and ±100 for the full control effect; nearly all actives have a fitted effect of over 65% in size
JMJD2A Tudor inh – inhibitors of human JMJD2A Tudor domain. O75164. AlphaScreen JMJD2A-Tudor / H3K4me3 peptide binding. Potency, µM (series often up to 114 µM), inactives show at the top dose activity change, negative = inhibition, actives largely listed as inhibitors. 390,000 compounds, 4.4% hits. AID 504339; also: % is scaled to controls: 0 for no effect and ±100 for the full control effect; nearly all actives have a fitted effect of over 50% in size
ALOX12 inh – ALOX12 (human) lipoxygenase inhibition; P18054; purified 12hLO, xylenol orange hydroperoxide absorbance; Potency, µM (doses to about 108 µM), inactives show at the top dose activity change, negative = inhibition, actives largely listed as inhibitors; 580,000 compounds, 1.1% hits; also: % is scaled to controls: 0 for no effect and ±100 for the full control effect
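Purified human 12hLO (150 nM final) in 25 mM Hepes, 0.01% Triton X-100, pH 7.0 was preincubated 15 min at room temperature with compound. Then 40 uM arachidonic acid was added, 30 min. Hydroperoxide was read by Fe-XO absorbance ratio 573/405 nm.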
G9a inh – inhibitors of human histone lysine methyltransferase G9a | AID 504332 | G9a H3K9 monomethylation, AlphaScreen, 2 h | 350,000 compounds, 8.8% hits | Q96KQ7 | Potency, µM (doses to about 102 µM), without a hit: at the top dose activity, negative = inhibition, actives largely listed as inhibitors; also: % is scaled to controls: 0 for no effect and ±100 for the full control effect; nearly all actives have a fitted effect of over 75% in size
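Step 1: enzyme (final 20 nM) with compound, 15 min RT. Step 2: substrate peptide 500 nM and SAM 20 uM, 2 h RT. Step 3: anti-H3K9me1 antibody and AlphaScreen beads, 10 min, then plate read.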
* hit, by the source's call; ? = inconclusive; · = no result given; [ ] = dose if it differs, or a comment. Most compounds without a hit are left out; they make up all but 9% or so of the library. Calls follow the shape of the dose curve; as a rule, active = well fitted curve in the direction sought with a large enough effect; inconclusive = small, poorly fitted or top-dose-only effect, or another doubt; inactive = no such curve, though single readings can be large; an effect the other way counts as inactive or inconclusive. Potency is read from the fitted curve at half-maximal effect.

SMILES	BAZ2B inh	HP1b chromo inh	PLK1 PBD inh	JMJD2A Tudor inh	ALOX12 inh	G9a inh
CNC(=O)C1(N2CCC[C@H]2C(=O)N2CCCC2)COC1	·	·	·	·	-19%[176 µM]	·
CC(C)c1ccc(/C=C/C(=O)NC2=NCCS2)cc1	6%	·	·	·	·	25%[59 µM]
CON(C)S(=O)(=O)c1ccc2c(c1)N(Cc1ccc(C)cc1)C(=O)C1CCCN21 (configuration not stated)	-22%	38%	-17%	-17%	-16%	25µM*
COc1ccc(-n2c(Cc3cccn3C)nnc2SCC(N)=O)cc1	-13%	44%	-12%	-21%	-3%[57.4 µM]	50µM*
C/C(Cl)=C/Cn1c(SCC(C)C)nc2c1c(=O)[nH]c(=O)n2C	8%	10%	-16%	9%	20%	50µM*
C=CCc1ccccc1OCCNCCCOC	-35%	-36%	-6%	2.5µM*	-18%	8.9µM*
C=CCOc1ccc(C2c3c(oc4ccc(C)cc4c3=O)C(=O)N2CCCN2CCOCC2)cc1 (configuration not stated)	-11%	-4%	·	-33%	?	?
COc1ccccc1-c1cc(-c2ccccc2)nc(SC(C(N)=O)c2ccccc2)c1C#N (configuration not stated)	79µM*	38%	-9%	-13%	14%	-29%[59 µM]
CN(C)C(=O)c1ccc(NC(=O)CC2SC(N3CCCC3)=NC2=O)cc1 (configuration not stated)	12%	19%	-4%	-10%	12%	7%[0.501 µM]
Cc1cc(N2CCN(C)CC2)nc2ccc(NC(=S)NCCCN3CCc4ccccc4C3)cc12	?	-7%	-3%	-26%	4%	40µM*
O=C(c1cc[n+]([O-])cc1)N1CCCC(CO)(CCCc2ccccc2)C1 (configuration not stated)	·	·	·	·	8%	·
CCOc1ccc(NC(=O)N2CCN(C(=O)c3nsc4ccccc34)CC2)cc1	-3%	26%[57 µM]	·	5%	-15%	-22%[59 µM]
CC1(C)C2CCC1(CS(=O)(=O)N1CCCC1C(=O)O)C(=O)C2 (configuration not stated)	·	14%	-3%	-11%	-20%	·
COc1cc(S(=O)(=O)NC2CCCCC2C)ccc1F (configuration not stated)	1%	34%	1%	-20%	20%	81%
C/C(CC(=O)Nc1ccc(N(C)C)cc1)=N\NC(=O)c1cnccn1	-35%	-7%	-23%	79µM*	7%	?
CC(=O)Nc1ccc2c(c1)C(=O)c1ccccc1C2=O	-28%	8%	-7%	-15%	-9%	-33%[59 µM]
O=C(Nc1cccc(S(=O)(=O)N2CCOCC2)c1)c1c2c(nc3ccccc13)CCC2	?	-3%	-4%	-28%	-6%	22µM*
Nc1c(C(=O)Nc2ccc(F)cc2)sc(=S)n1-c1ccccc1F	-12%	-22%	4.7µM*	-19%	?	7.9µM*
O=C(CSc1nc2cc(Cl)ccc2s1)N1c2ccccc2Sc2ccc(C(F)(F)F)cc21	·	·	·	·	-6%	·
O=C1/C(=C/c2ccncc2)CCC/C1=C\c1ccncc1	-28%	18%	21µM*	-15%[11.4 µM]	-8%	?
CCCn1cnc2cc(NCc3cccs3)ccc21	?	-1%	-2%	?	0%	18µM*
Cc1cc(C(=O)CN2C(=O)CN(C)C2=O)c(C)n1-c1cccc(S(=O)(=O)N2CCOCC2)c1	-36%	26%	-4%	-11%	?	-16%
CCCCOc1ccc(C(=O)CCN2CCOCC2)cc1	0%	20%	24µM*	-18%[57.1 µM]	-23%	22µM*
c1ccc(-c2cn(C[C@H]3CC[C@H](Cn4cc(-c5ccccn5)nn4)O3)nn2)nc1	0.79µM*	-2%	-29%	0.89µM*	-9%	·
O=S(=O)(Nc1cccc(-c2ccc(N3CCCCCC3)nn2)c1)c1ccc(F)cc1	?	39%	-10%	?	7%	5%
COc1ccccc1C(=O)NC(=O)COC(=O)c1ccc([N+](=O)[O-])cc1	11%	29%	-7%	-3%	-6%	0%[59 µM]
O=C(c1ccco1)N(CCC(c1ccccc1)c1ccco1)Cc1ccco1 (configuration not stated)	28µM*	?	?	22µM*	18µM*	?
